High-throughput results deposited in PubChem BioAssay by National Center for Advancing Translational Sciences (NCATS).
Hits are enriched below; roughly 12% of the tested compounds scored in any of these assays.
BAZ2B block: inhibitors of human BAZ2B bromodomain; Potency, µM (doses to about 114 µM), hits mostly inhibitors; AID 504333; 360,000 tested, 4.4% active; Q9UIF8; AlphaScreen BAZ2B-H3K14Ac peptide displacement; note: nearly all actives have a fitted effect of over 60% in size
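Complex of BAZ2B and biotin-H3K14Ac (50 nM apiece) forms over 30 min at RT, then faces library compounds up to 110 uM for another 30 min; AlphaScreen beads added, 20 min dark incubation, luminescence read.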
HP1b chromo inh: blocks HP1-beta chromodomain binding to methylated histone tails. AlphaScreen HP1-beta / biotin-H3K9me3 peptide binding. Potency, µM (titrated, usually from 114 µM), actives largely listed as inhibitors. 390,000 tested, 0.56% active. AID 540317; note: nearly all actives have a fitted effect of over 70% in size
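HP1-beta protein (50 nM final) preincubated 30 min at room temperature with biotinylated H3(1-18)K9me3 peptide (50 nM) in PBS pH 7.4, 0.01% Tween-20, then compound added for 30 min. AlphaScreen streptavidin donor/nickel chelate acceptor beads (10 ug/mL final), 30 min dark, luminescence read.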
JMJD2A Tudor inh: inhibitors of human JMJD2A Tudor domain; Potency, µM (series often up to 114 µM), hits mostly inhibitors; 390,000 tested, 4.4% active; AID 504339; O75164; AlphaScreen JMJD2A-Tudor / H3K4me3 peptide binding; note: nearly all actives have a fitted effect of over 50% in size
L3MBTL1 block: inhibitors of human L3MBTL1; Q9Y468; AlphaScreen L3MBTL1–H3K9me1 peptide binding; Potency, µM (top dose mostly 57.1 µM), actives largely listed as inhibitors; 230,000 tested, 0.66% active; AID 485360; note: nearly all actives have a fitted effect of over 60% in size
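L3MBTL1 50 nM + b-AHA-H3(1-15)K9me1 75 nM, 30 min RT; compound added, 30 min RT; streptavidin donor/Ni-chelate acceptor beads 10 ug/mL each final, 30 min RT dark; AlphaScreen read.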
G9a inh: G9a (human) methyltransferase inhibition; Potency, µM (top dose mostly 102 µM), most hits filed as inhibitors; G9a H3K9 monomethylation, AlphaScreen, 2 h; 350,000 tested, 8.8% active; Q96KQ7; note: nearly all actives have a fitted effect of over 75% in size
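G9a (20 nM) was preincubated 15 min with compound, then reacted 2 h at room temperature with 500 nM biotin-H3K9 peptide and 20 µM SAM. Monomethyl-H3K9 detected by AlphaScreen using anti-H3K9me1 antibody.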
Sfp inh: inhibitors of Bacillus subtilis Sfp phosphopantetheinyl transferase; Q9F4F7; Biochemical Sfp PPTase activity, qHTS; Potency, µM, actives largely listed as inhibitors; 310,000 tested, 3.5% active; AID 1490;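 note: the enzyme is Sfp with the accession as filed and its product quenches rhodamine fluorescence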
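With Hepes-Na pH 7.6 buffer containing 10 mM MgCl2, Sfp (15 nM) modified BHQ-2-YbbR (12.5 uM) using rhodamine-CoA (5 uM). Two reads 30 minutes apart at 525/598 nm yielded each well's rate.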
Numbers stand for hits; [ ] = dose if it differs, or a comment. Calls come from the whole dose curve; as a rule, active = well fitted curve in the direction sought with a large enough effect; inconclusive = small, poorly fitted or top-dose-only effect, or another doubt; inactive = no such curve, though single readings can be large; an effect the other way counts as inactive or inconclusive.

O=C(OCC#CCSc1nnc(-c2cccc3ccccc23)s1)c1cccs1 was read as BAZ2B block inactive, L3MBTL1 block inactive and G9a inh inactive[12.7 µM].
Screening COc1ccc(C(C)=O)cc1CS(=O)(=O)CC(=O)O returned BAZ2B block inactive, HP1b chromo inh inactive, JMJD2A Tudor inh inactive, L3MBTL1 block inactive, G9a inh 44.7µM and Sfp inh inactive.
Cc1nnc(NC(=O)c2ccc(S(=O)(=O)N(C)Cc3ccccc3)cc2)o1 was read as BAZ2B block 79µM, HP1b chromo inh inactive, JMJD2A Tudor inh inconclusive, L3MBTL1 block inactive, G9a inh inactive and Sfp inh inactive.
For CCc1cccc(C)c1NC(=O)CSc1nc2ccccc2nc1N1CCOCC1 the results were BAZ2B block inactive, HP1b chromo inh inactive, JMJD2A Tudor inh inactive and G9a inh inactive.
For Cc1ccc(C(=O)Nc2cc(Cl)ccc2-n2cncn2)o1 the results were BAZ2B block inactive, HP1b chromo inh inactive, JMJD2A Tudor inh inactive, L3MBTL1 block inactive and G9a inh 8.9µM.
For Cc1nn(-c2ccccc2)c(N)c1Sc1ccc([N+](=O)[O-])cc1 the results were BAZ2B block inactive, HP1b chromo inh inconclusive, JMJD2A Tudor inh inconclusive, L3MBTL1 block inactive, G9a inh 10µM and Sfp inh inconclusive.
For Fc1ccccc1CN1CCN(c2ncccn2)CC1 the results were BAZ2B block inconclusive, HP1b chromo inh inactive, JMJD2A Tudor inh 6.31µM, L3MBTL1 block inactive, G9a inh 22.4µM and Sfp inh inactive.
For C/C(=N\NC(=O)c1ccc(Cl)cc1)c1ccc(Br)s1 the results were BAZ2B block inactive, HP1b chromo inh inactive, JMJD2A Tudor inh inactive, L3MBTL1 block inactive, G9a inh inactive[12.7 µM] and Sfp inh inactive.
`COc1cccc(CN2CCN(Cc3[nH]c4ccccc4c3C)CC2CCO)c1` (centres undefined) gave BAZ2B block 35µM, HP1b chromo inh inactive, JMJD2A Tudor inh inconclusive, L3MBTL1 block inactive, G9a inh inconclusive and Sfp inh inactive.
Screening Cc1ccc(CCNC(=O)CCCc2nnc3n(C)c(=O)c4sccc4n23)cc1 returned BAZ2B block inactive, HP1b chromo inh inactive, JMJD2A Tudor inh inactive and G9a inh inactive.
For COc1cc(OC)cc(-c2sc3ccccc3c(=O)c2I)c1 the results were G9a inh inactive and Sfp inh inconclusive.
`O=[N+]([O-])c1ccc(Cl)c(S(=O)(=O)Nc2cccc(-c3ccc(N4CCOCC4)nn3)c2)c1` gave BAZ2B block inactive, HP1b chromo inh inactive, JMJD2A Tudor inh inactive, L3MBTL1 block inactive and G9a inh 50.1µM.
For COc1ccc2[nH]cc(CCNc3nc(-c4cccc(C#N)c4)nc4ccccc34)c2c1 the results were G9a inh inactive[0.501 µM] and Sfp inh inactive.
`Cc1ccc(NCC(=O)N/N=C/c2ccc(C(=O)O)cc2)cc1` gave BAZ2B block inactive, HP1b chromo inh inactive, JMJD2A Tudor inh inactive[11.4 µM], G9a inh inactive and Sfp inh inactive.
For CCn1nnc(NC(=O)c2ccc(-c3ccc(Cl)cc3)o2)n1 the results were BAZ2B block inactive, HP1b chromo inh inactive, JMJD2A Tudor inh inconclusive, L3MBTL1 block inactive, G9a inh 45µM and Sfp inh inconclusive.
Screening O=C(N/N=C1/C[C@@H](O)[C@@H](O)[C@@H]2[C@H]3C(=O)N(c4ccc(F)cc4F)C(=O)[C@@H]3CC[C@@H]12)OCc1ccccc1 returned Sfp inh inactive.
Screening CC1Sc2ccc(C(=O)N3CCCC(C(F)(F)F)C3)cc2NC1=O (centres undefined) returned BAZ2B block inactive, HP1b chromo inh inactive, JMJD2A Tudor inh inactive, L3MBTL1 block inactive and G9a inh inactive.
Screening Cc1n[nH]c(=S)n1/N=C/c1ccccc1OCc1ccc(Cl)cc1Cl returned BAZ2B block inactive, HP1b chromo inh inactive, JMJD2A Tudor inh inactive, L3MBTL1 block inactive, G9a inh inactive and Sfp inh inactive.
`CC1CCN(C(=O)/C(=C/c2ccccc2Cl)c2ccccc2)CC1` gave BAZ2B block inactive, HP1b chromo inh inactive, JMJD2A Tudor inh inactive[11.4 µM], L3MBTL1 block inactive, G9a inh inactive and Sfp inh 79µM.
For Cc1cc(NC(=O)Nc2nc3c(s2)CCCCCC3)ccc1Br the results were BAZ2B block inactive, HP1b chromo inh inactive, JMJD2A Tudor inh inactive and G9a inh inactive.
Screening O=C(c1ccncc1)N1CCC2(CC1)CN(c1ccccn1)C2 returned G9a inh inactive[12.7 µM] and Sfp inh inactive.
For NC(=O)c1sc(=S)n2c1[nH]c(=O)c1sccc12 the results were BAZ2B block inactive, HP1b chromo inh inactive, JMJD2A Tudor inh inconclusive, L3MBTL1 block inactive, G9a inh 17.8µM and Sfp inh 39.8µM.
Cc1nc(NC(=O)c2ccccc2)sc1-c1csc(Nc2ccc(Cl)cc2Cl)n1 was read as BAZ2B block 50.1µM, L3MBTL1 block inactive, G9a inh 25.1µM and Sfp inh inactive.
Screening COc1cccc(C2=NN(C(=O)c3cccs3)C(O)(C(F)(F)F)C2)c1 (centres undefined) returned BAZ2B block inactive, HP1b chromo inh inactive, JMJD2A Tudor inh inactive, G9a inh inactive and Sfp inh 45µM.
For COc1cc(/C=C/C(=O)Nc2ccc(OC)c(S(=O)(=O)N3CCOCC3)c2)ccc1OC(F)F the results were HP1b chromo inh inactive, JMJD2A Tudor inh inactive and L3MBTL1 block inactive.
CCN(CC)C(=O)c1csc(Nc2cccc3ccccc23)n1 was read as BAZ2B block inconclusive, HP1b chromo inh inactive, JMJD2A Tudor inh inactive, L3MBTL1 block inactive, G9a inh 39.8µM and Sfp inh inactive.
`CN(C)c1oc(-c2ccccc2Cl)nc1S(=O)(=O)c1ccccc1` gave BAZ2B block inconclusive, HP1b chromo inh inactive, JMJD2A Tudor inh inconclusive, G9a inh 79.4µM and Sfp inh inactive.
CCN(CC)c1ccc(C2C(C(=O)OCCOC)=C(C)NC3=C2C(=O)CCC3)cc1 (centres undefined) was read as BAZ2B block inactive, HP1b chromo inh inactive, JMJD2A Tudor inh inactive, L3MBTL1 block inactive, G9a inh 4.47µM and Sfp inh inactive.
For COc1cc(C=NO)nc(-c2ccccn2)c1 the results were HP1b chromo inh inactive and JMJD2A Tudor inh 14µM.
Screening C/C=C/Cn1c(N2CCCCCC2)nc2c1c(=O)[nH]c(=O)n2C returned BAZ2B block inactive, HP1b chromo inh inactive, JMJD2A Tudor inh inactive, L3MBTL1 block inactive, G9a inh inactive[12.7 µM] and Sfp inh inactive.
